Source: PubChem BioAssay
SENP6 inh = SENP6 protease inhibitors, primary screen, biochemical, luminescence, uHTS; inhibition, % at 10 µM; 330,000 tested, 1.8% active; Sentrin-specific protease 6 (Homo sapiens), Q9GZR1; Recombinant SENP6 catalytic domain, aminoluciferin luminescence;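 active means inhibition above about 50% at the single tested dose, limit read from the data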;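 further: plate controls were DMSO wells with enzyme for no effect and DMSO wells lacking enzyme for full effect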
SENP8 block-1 = SENP8 protease inhibitors, primary screen, biochemical, luminescence; inhibition, % at 10 µM; Sentrin-specific protease 8 (Homo sapiens), Q96LD8; 330,000 tested, 1.2% active; AID 2540, 2010; purified SENP8, Z-RLRGG-aminoluciferin cleavage; in the data active means inhibition above about 50%
Target sequence (Q96LD8 whole entry, looked up): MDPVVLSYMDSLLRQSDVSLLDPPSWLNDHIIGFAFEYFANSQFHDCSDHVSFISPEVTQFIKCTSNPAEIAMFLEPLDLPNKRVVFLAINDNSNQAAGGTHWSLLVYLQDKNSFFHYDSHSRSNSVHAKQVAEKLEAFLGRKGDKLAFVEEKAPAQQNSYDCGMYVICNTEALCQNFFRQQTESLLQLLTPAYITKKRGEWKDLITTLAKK
SENP8 block-2 = human SENP8 protease inhibitors, primary screen, biochemical, fluorescence, Nedd8 protein substrate, uHTS. inhibition, % at 20 µM. AID 602440, 2012. recombinant SENP8. Sentrin-specific protease 8 (Homo sapiens), Q96LD8. 360,000 tested, 0.64% active; in the data active means inhibition mostly above about 40%, no sharp cut-off; inactive means mostly below about 27%
SENP7 inh = SENP7 protease inhibitors, primary screen, biochemical, luminescence, uHTS | recombinant SENP7, Z-RLRGG-aminoluciferin luminescence, 40 min | Sentrin-specific protease 7 (Homo sapiens), Q9BQF6 | inhibition, % at 5 µM | 330,000 tested, 1.5% active;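 active means inhibition above about 50% at the single test dose, limit read from the data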;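 further: plate controls were DMSO with enzyme for no effect and no enzyme buffer wells for full effect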
Target sequence (Q9BQF6 706-1050 limits assumed): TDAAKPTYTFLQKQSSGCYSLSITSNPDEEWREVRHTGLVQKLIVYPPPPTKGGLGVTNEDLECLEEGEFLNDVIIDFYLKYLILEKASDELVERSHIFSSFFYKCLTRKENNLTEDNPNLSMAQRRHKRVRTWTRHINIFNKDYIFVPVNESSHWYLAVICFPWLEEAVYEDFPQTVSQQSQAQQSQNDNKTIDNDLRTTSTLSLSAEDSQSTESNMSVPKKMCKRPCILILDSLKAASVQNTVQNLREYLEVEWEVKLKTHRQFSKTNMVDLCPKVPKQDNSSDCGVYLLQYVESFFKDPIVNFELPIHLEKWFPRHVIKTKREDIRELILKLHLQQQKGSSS
C8 TRAIL sens = viability loss with TRAIL in NB7+C8 cells, primary screen, TRAIL sensitizer project, cell-based, ATPlite luminescence; inhibition (viability loss, TRAIL sensitization), % at 10 µM; 360,000 tested, 1% active;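 active means compounds causing at least 50% loss of cell viability in the single-dose screen, relative to plate controls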
PPC-1+TRAIL kill = compounds killing PPC-1 cancer cells with TRAIL present, primary screen, TRAIL potentiator project, ATPLite luminescence, uHTS. PPC-1 cells + TRAIL, ATPLite viability luminescence. cell killing (% activity), % at 4 µM or 5 µM. 220,000 tested, 0.41% active. AID 1443, 2008;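 active means cell killing above 50% in the first pass at 4 µM, then a duplicate retest at 5 µM averaging 50% or more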;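 further: plate controls were cells with TRAIL plus DMSO for no effect and medium-only wells lacking cells for full effect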
SENP8 conf = human SENP8 protease inhibitors, confirmation, biochemical, Nedd8 protein substrate, single concentration. shares compounds with SENP8 block-2. purified SENP8, Nedd8-AMC/pro-Nedd8 cleavage fluorescence, 30 min. inhibition, % at 25 µM. AID 624319, 2012. 1,400 tested, 15% active; in the data active means inhibition mostly above about 39%, no sharp cut-off; inactive means mostly below about 34%
An asterisk follows results filed as active. The list is not random: actives were taken first. Their share in the collection is about 3%.

O=[N+]([O-])c1cc(-n2cccc2)ccc1N1CCOCC1 was read as SENP6 inh 11, SENP8 block-1 6, SENP8 block-2 42*, SENP7 inh 9, C8 TRAIL sens -11, PPC-1+TRAIL kill -3 and SENP8 conf 8.
Screening O=C(CNc1ccc2c(c1)OCO2)N/N=C\c1ccccc1Cl returned SENP6 inh 7, SENP8 block-1 3, SENP8 block-2 61*, SENP7 inh 6, C8 TRAIL sens 0, PPC-1+TRAIL kill 24 and SENP8 conf 15.
COc1ccc(/C=N\Nc2ccc([N+](=O)[O-])cc2[N+](=O)[O-])c(C(=O)O)c1OC was read as SENP6 inh -2, SENP8 block-1 5, SENP8 block-2 48*, SENP7 inh 9, C8 TRAIL sens -2, PPC-1+TRAIL kill -7 and SENP8 conf 22.
Screening O=[N+]([O-])c1c(Nc2ccc(O)cc2)cc(N2CCOCC2)c2nonc12 returned SENP6 inh -13, SENP8 block-1 -3, SENP8 block-2 49*, SENP7 inh 3, C8 TRAIL sens 15, PPC-1+TRAIL kill 10 and SENP8 conf 29.
`COc1ccc(CCNC(=O)CSc2nc(=O)n3cc(C)ccc3n2)cc1OC` gave SENP6 inh -9, SENP8 block-1 3, SENP8 block-2 62*, SENP7 inh 4, C8 TRAIL sens -3 and SENP8 conf 25.
Screening O=C(O)c1ncc(-c2ccccc2)cn1 returned SENP6 inh -18, SENP8 block-1 -8, SENP8 block-2 15, SENP7 inh -6, C8 TRAIL sens -2 and PPC-1+TRAIL kill 0.
Screening Cc1ccc(Nc2nc(N)c([N+](=O)[O-])c(NCCO)n2)cc1C returned SENP6 inh 5, SENP8 block-1 3, SENP8 block-2 48*, SENP7 inh 4, C8 TRAIL sens -7, PPC-1+TRAIL kill -9 and SENP8 conf -1.
For O=C(Nc1ccc(F)cc1)C(c1ccnc2ccccc12)N1CCN(c2cccc(C(F)(F)F)n2)CC1 (stereo not given) the results were SENP8 block-2 6 and C8 TRAIL sens 11.
For CCC(C)[C@H](NC(=O)Nc1cccc(Cl)c1)C(=O)O (stereo not given in full) the results were SENP6 inh -25, SENP8 block-1 -6, SENP8 block-2 48*, SENP7 inh 0, C8 TRAIL sens -1, PPC-1+TRAIL kill 4 and SENP8 conf 16.
For CCOC(=O)c1ccc(NC(=O)c2nc[nH]c2C(=O)N[C@H](C)CO)cc1 the results were SENP8 block-2 5 and C8 TRAIL sens -12.
`Nc1cc2nn(-c3ccccc3)nc2cc1Cl` gave SENP8 block-2 -420, C8 TRAIL sens -4 and PPC-1+TRAIL kill -1.
`COc1cc(C(=O)OCC(=O)Nc2cc(S(=O)(=O)N3CCOCC3)ccc2C)ccc1OCC(C)C` gave SENP6 inh -12, SENP8 block-1 -3, SENP8 block-2 10, SENP7 inh 3 and C8 TRAIL sens 6.
CC1(C)OC(c2ccccc2)=C/C(=C/C=N/NC(=O)c2ccncc2)O1 was read as SENP6 inh -14, SENP8 block-1 0, SENP8 block-2 41*, SENP7 inh -5, C8 TRAIL sens 4, PPC-1+TRAIL kill 8 and SENP8 conf 24.
For CC12CCC(CC1O)C2C(=O)O (stereo not given) the results were SENP8 block-2 10 and C8 TRAIL sens -12.
`CC(=O)/C(=N/Nc1ccc([N+](=O)[O-])cc1)N1CCCc2ccccc21` gave SENP6 inh -13, SENP8 block-1 -7, SENP8 block-2 47*, SENP7 inh -8, C8 TRAIL sens 15, PPC-1+TRAIL kill 19 and SENP8 conf -11.
Screening CC1(OC(=O)CCc2ccccc2)C(=O)C=C2C=C3CCCN3C=C2C1=O (stereo not given) returned SENP6 inh 8, SENP8 block-1 7, SENP8 block-2 55*, SENP7 inh 5, C8 TRAIL sens -5, PPC-1+TRAIL kill 13 and SENP8 conf 43*.
CCOC(=O)/C(=N/Nc1ccccc1)N1CCCc2ccccc21 was read as SENP6 inh -9, SENP8 block-1 0, SENP8 block-2 43*, SENP7 inh 1, C8 TRAIL sens -4, PPC-1+TRAIL kill 37 and SENP8 conf 18.
`CC1CC(=O)N(CC(=O)Nc2ccccc2F)c2ccccc2S1(=O)=O` (stereo not given) gave SENP6 inh -2, SENP8 block-1 -2, SENP8 block-2 9, SENP7 inh -1 and C8 TRAIL sens 11.
For O=C(CCS(=O)(=O)c1cccc2nonc12)NCCc1ccccc1 the results were SENP6 inh 8, SENP8 block-1 1, SENP8 block-2 41*, SENP7 inh 11, C8 TRAIL sens -42, PPC-1+TRAIL kill 27 and SENP8 conf 12.
Cc1nnc(SCC2=C(C(=O)O)N3C(=O)C(NC(=O)C(C)n4nc(C(F)(F)F)cc4C)C3SC2)s1 (stereo not given) was read as SENP6 inh -38, SENP8 block-1 -11, SENP8 block-2 -1, SENP7 inh -6, C8 TRAIL sens -3 and PPC-1+TRAIL kill 20.
Screening CCCOC(=O)C(C)n1cnc2scc(-c3ccc(C)cc3)c2c1=O (stereo not given) returned SENP6 inh 12, SENP8 block-1 -1, SENP8 block-2 11, SENP7 inh 6 and C8 TRAIL sens -2.
C[C@@H]1CN(Cc2nc(-c3cccs3)no2)C[C@H](C)O1 was read as SENP6 inh 1, SENP8 block-1 -11, SENP8 block-2 42*, SENP7 inh -13, C8 TRAIL sens -20, PPC-1+TRAIL kill 6 and SENP8 conf -6.
`CC(=O)c1sc(NC(=O)c2ccc(C)c(C)c2)nc1C` gave SENP6 inh -14, SENP8 block-1 -11, SENP8 block-2 -11, SENP7 inh 33, C8 TRAIL sens 33 and PPC-1+TRAIL kill -9.
CCS(=O)(=O)NCCNc1ccc([N+](=O)[O-])cc1 was read as SENP6 inh 5, SENP8 block-1 0, SENP8 block-2 25, SENP7 inh 4, C8 TRAIL sens 3 and PPC-1+TRAIL kill 13.
For O=C(COC(=O)c1c[nH]c(=O)[nH]c1=O)Nc1ccccc1F the results were SENP6 inh 21, SENP8 block-1 -8, SENP8 block-2 7, SENP7 inh -5, C8 TRAIL sens 4 and PPC-1+TRAIL kill 9.
